This is an account of results in PubChem BioAssay (Tox21).

Assay [1] is described as follows: qHTS assay for small molecules that induce genotoxicity in human embryonic kidney cells expressing luciferase-tagged ATAD5 (AID 651632). Also: nearly all actives have a fitted effect of over 15% in size. Also: potency is read from the fitted curve at half-maximal effect. An outline of the steps:
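Test compounds were delivered by pin tool onto HEK293T reporter cells (2,000/well) expressing ATAD5 fused to luciferase. After 16 hr at 37C, 5% CO2, Amplite was added for 30 min at room temperature and luminescence was measured.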
On the technique in general: In qHTS, concentration-response curves come from the screen itself.

A short description of assay [2]: qHTS assay for small molecule agonists of the p53 signaling pathway - cell viability (AID 651633; calls by dose curve;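 also: p53RE-bla HCT reporter cells with a stable beta-lactamase p53 reporter; series mostly up to about 83 µM; nearly all actives have a fitted effect of over 30% in size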). An outline of the steps: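 Viability counter-read: CellTiter-Glo luminescence (30 min, room temperature) in the same p53RE-bla plates. These plates had been exposed to compounds for 16 h at 37 C.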
A short description of assay [3]: qHTS assay for small molecules that induce genotoxicity in human embryonic kidney cells expressing luciferase-tagged ATAD5 - cell viability (AID 651634; calls by dose curve; also: nearly all actives have a fitted effect of over 25% in size). In a few lines:
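Quantitative high-throughput format. HEK293T cells expressing ATAD5 fused to luciferase were plated at 2,000 cells/well and treated 15.5 hr with compound versus DMSO. Viability was determined by fluorescent live-cell protease substrate, 30 min at 37C.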

Assay [4] can be described thus: qHTS assay for small molecule disruptors of the mitochondrial membrane potential - cell viability (AID 720634; calls by dose curve;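 also: human HepG2 liver cancer cells; series mostly up to about 83 µM; nearly all actives have a fitted effect of over 20% in size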). An outline of the steps:
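Same-well counter-screen: following the MMP dye addition, CellTiter-Glo was added to 1 hr compound-treated HepG2 cells and luminescence read after 30 min at room temperature.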

Assay [5] in a line: qHTS assay for small molecule disruptors of the mitochondrial membrane potential (AID 720635). Also: potency is read from the fitted curve at half-maximal effect. An outline of the steps: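 Mitochondrial membrane potential tracked with Mito-MPS dye, red aggregates (ex 540/em 590 nm) against green monomers (ex 490/em 535 nm). Compound treatment 1 hr at 37C, dye 30 min in HepG2.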
Assay [6] in a line: qHTS assay to test for compound auto fluorescence at 590 nm (red) in HepG2 cells (AID 720674). An outline of the steps:
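We screened compounds on adherent HepG2 cells, incubating them for an hour at 37 C in 5% CO2 before reading emission at 590 nm under 540 nm excitation; values reflect equivalence to Rose Bengal sodium fluorescence.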

Assay [7] can be described thus: qHTS assay to test for compound auto fluorescence at 535 nm (green) in HepG2 cells (AID 720675).
Assay [8] is described as follows: qHTS assay to test for compound auto fluorescence at 460 nm (blue) in HEK293 cells (AID 720678). An outline of the steps: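 Intrinsic compound fluorescence is recorded in live HEK293 cultures after overnight incubation at 37C, 5% CO2, using excitation 405 nm and emission 460 nm. Values are referenced to triamterene.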
Assay [9] in a line: qHTS assay to test for compound auto fluorescence at 590 nm (red) in HEK293 cells (AID 720679). An outline of the steps: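 Red autofluorescence, HEK293 cells: 2,000 cells/well; attach 4-5 hr 37C; add 23 nL cpd or DMSO; incubate o/n 37C 5% CO2; read Ex540/Em590; Rose Bengal sodium reference.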

Each structure is given as a SMILES string. A number with no mark means an inactive call. Results filed as inconclusive are left out. The source made the active and inactive calls. Unless noted, calls follow the shape of the dose curve; as a rule, active = well fitted curve in the direction sought with a large enough effect in the repeat runs; inconclusive = weak or mixed curves; inactive = no such curve, though single readings can be large; an effect the other way counts as inactive or inconclusive.
% is scaled to controls: 0 for no effect and ±100 for the full control effect.

Regarding `Nc1cccc2c(=O)[nH][nH]c(=O)c12`, the Potency result in assay [1], in assay [2], in assay [3], in assay [4], in assay [5] and in assay [8] was “inactive” throughout. Further, the molecule was called inactive in [6], in [7] and in assay [9].
For the molecule `CC(C)CC(C)(C)C`, the Potency result in assay [1], in assay [2], in assay [3], in assay [4], in [5] and in assay [8] was “inactive” each time. Besides, the call in assay [6] and in assay [9] was inactive.
For the molecule `CCC[Si](OC)(OC)OC`, the Potency result in assay [1], in assay [2], in [3], in assay [4], in assay [5] and in [8] was “inactive” in each case. The molecule was called inactive in [6], in [7] and in assay [9].
Take `CC(C)(C(=O)O)c1ccc(C(O)CCCN2CCC(C(O)(c3ccccc3)c3ccccc3)CC2)cc1` (stereo unspecified): the Potency result in [1], in assay [2], in [3], in [4], in assay [5] and in assay [8] was “inactive” each time. In addition, the molecule was called inactive in assay [6], in [7] and in assay [9].
Take `O=C(O)c1cccnc1Nc1cccc(C(F)(F)F)c1`: the Potency entry in assay [1], in assay [2], in [3], in assay [4] and in assay [8] was “inactive” throughout. In assay [5], the Potency is 11.9 µM (active). Further, the result in assay [6] and in [9] was inactive.
As for `CCCCCCCCC(=O)OCC(C)OC(=O)CCCCCCCC` (stereo unspecified), the Potency result in assay [1], in assay [2], in assay [3], in assay [4], in assay [5] and in assay [8] was “inactive” throughout. Besides, the call in assay [6], in assay [7] and in [9] was inactive.
For the molecule `OCC(O)c1ccccc1` (stereo unspecified), the Potency entry in [1], in assay [2], in assay [4] and in assay [8] was “inactive” each time. Besides, the molecule was called inactive in [6], in [7] and in [9].
In the case of `SCCOCCOCCS`, the Potency result in assay [1], in assay [2], in assay [3], in assay [4] and in assay [8] was “inactive” throughout. Also, the outcome in assay [6], in assay [7] and in [9] was inactive.
`O=C(O)c1ccc2cc(O)ccc2c1`: the Potency entry in [1], in assay [2], in [4] and in [8] was “inactive” each time. The outcome in assay [6], in [7] and in assay [9] was inactive.
As to `O=C(Nc1ccccc1)c1cc([N+](=O)[O-])ccc1Cl`, the Potency entry in assay [1], in [2], in [3], in assay [4] and in assay [8] was “inactive” throughout. The call in assay [6], in assay [7] and in assay [9] was inactive.
Consider `CC(C)(Cc1c[nH]c2ccccc12)NCC(O)COc1ccccc1C#N` (stereo unspecified), for which the Potency result in [1], in assay [2], in assay [3], in assay [4] and in assay [8] was “inactive” in each case. The molecule was called inactive in assay [6] and in [9].
With `O=C(O)c1ccccc1[N+](=O)[O-]`, the Potency result in [1], in assay [2], in assay [3], in assay [4] and in [8] was “inactive” throughout. Also, the molecule was called inactive in assay [6], in [7] and in assay [9].
Consider `CCCCCCCCCCCCSC#N`, for which the Potency result in assay [1], in assay [2], in assay [4] and in assay [8] was “inactive” in each case. Also, the call in [6], in assay [7] and in assay [9] was inactive.
For `CC(O)CN` (stereo unspecified), the Potency entry in assay [1], in assay [2], in [3], in assay [4] and in assay [8] was “inactive” in each case. Also, the molecule was classed as inactive in assay [6], in assay [7] and in assay [9].
With `CC1=C(C)C(=O)C(CCCCC#CCCCC#CCO)=C(C)C1=O`, the Potency entry in [1], in assay [2], in assay [3], in assay [4] and in assay [8] was “inactive” throughout. Besides, the molecule was called inactive in [6], in assay [7] and in assay [9].
On to `CCc1ccc2c(c1)C(=O)c1ccccc1C2=O`, for which the figures for the Potency in assay [1] and in assay [5] were 12.2 µM (active) and 13.7 µM (active), respectively. Also, the Potency result in assay [2], in assay [3] and in assay [8] was “inactive” each time. Besides, the molecule was called inactive in [6], in [7] and in [9].
Consider `OCCc1ccncc1`, for which the Potency entry in [1], in assay [2], in assay [4] and in assay [8] was “inactive” throughout. Further, the outcome in assay [6], in [7] and in assay [9] was inactive.
Consider `O=C(O)c1ccc(O)c(O)c1`, for which the Potency result in [1], in [2], in [3], in assay [4] and in assay [8] was “inactive” throughout. Besides, the molecule was classed as inactive in assay [6], in [7] and in assay [9].
For `S=c1[nH][nH]c(=S)s1`, the Potency result in assay [1], in [2], in [4] and in assay [8] was “inactive” each time. In addition, the call in [6], in assay [7] and in [9] was inactive.
`COC=O`: in [1], the activation is -1.31% [at 8.08 µM]. The activity change, negative = cytotoxicity in assay [2] is 21.3% [at 8.08 µM]; in assay [4] it was 7.15% [at 8.08 µM]. Also, the activity, negative = cytotoxicity in assay [3] was 20.8% [at 8.08 µM]. The fluorescence, relative to Rose Bengal in assay [6] was 0.0697% [at 9.17 µM]. In addition, the fluorescence, % of fluorescein control in assay [7] was 0.016% [at 9.17 µM]. Moreover, the fluorescence, % of triamterene in assay [8] was -0.185% [at 9.17 µM]. In addition, in assay [9], the fluorescence, % of fluorescent control was 0.13% [at 9.17 µM].
For the molecule `O=S(=O)(O)c1cc(Cl)c(Cl)cc1Cl`, the Potency result in assay [1], in assay [2], in assay [3], in assay [4] and in [8] was “inactive” each time. For the same molecule, the call in [6], in [7] and in [9] was inactive.
With `O=Cc1ccc(Cl)c([N+](=O)[O-])c1`, the Potency result in [1], in assay [2], in assay [3], in assay [4] and in [8] was “inactive” each time. Further, the call in assay [6] and in assay [9] was inactive.
On to `CC(C)C/C=C(\C=O)c1ccccc1`, for which the Potency result in [1], in assay [2], in assay [3], in assay [4] and in assay [8] was “inactive” each time. The outcome in [6], in assay [7] and in [9] was inactive.
With `CC/C=C\CCO`, the Potency entry in assay [1], in assay [2], in assay [4] and in assay [8] was “inactive” each time. Further, the result in assay [6], in [7] and in assay [9] was inactive.
Consider `CCCc1ccc(OC)cc1`, for which the Potency result in assay [1], in [2], in assay [4], in assay [5] and in [8] was “inactive” each time. The molecule was classed as inactive in [6], in [7] and in assay [9].
